Measured values reported in PubChem BioAssay (NCI).
Compounds without any hit were thinned out: in the full panel of roughly 83,000, 20% have a hit.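 Assay: single dose, 48 h. Readout: percent growth (0 = no net growth; negative = cell death). Active: <10.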 Values without a mark were called inactive. Calls of active or inactive are those of the source.

Each compound was assayed on MDA-MB-468 breast (assay: NCI-60 one-dose screen, 48 h (100 = growth as untreated, 0 = no growth, -100 = all killed)). Conditions: 10 µM unless noted.
Compound `O=C1CCCC=CC[C@H]2C=C(Cl)C(=O)C2=CC[C@H](CCCCC(F)(F)F)OC(=O)CCCC=CC[C@H]2C=C(Cl)C(=O)C2=CC[C@H](CCCCC(F)(F)F)OC(=O)CCCC=CC[C@H]2C=C(Cl)C(=O)C2=CC[C@H](CCCCC(F)(F)F)O1` has a growth of 59.9% [6.25 µM]. For `Cc1cccc(Cl)c1N`, the growth was 110%. `N#C/C(=C\c1c(-c2ccccc2)[nH]c2ccccc12)C(=O)c1ccccc1` gave a growth of 86.9%. In the case of `NC(=O)c1n[nH]n2c1nc(=O)c1c3c(sc12)CCCC3`, the growth is reported as 120%. Work on `N#CC1=C(N)Oc2ccc3ccccc3c2C1c1ccc([N+](=O)[O-])cc1` (stereo unspecified) yielded a growth of 66.7%. Work on `C=C1C(=O)O[C@H]2[C@H]1CC/C(COC(=O)c1cccnc1)=C\CC[C@@]1(C)O[C@@H]21` yielded a growth of 17.6%. With `CC(C)OC(=O)Nc1cc(F)ccc1F` the growth was 92.8%. `Cc1cc(=O)oc2c1ccc1oc(C(=O)c3ccccc3)c(C)c12` was tested, and the growth was 76.1%. For `C=C(C)[C@@H]1CC[C@]2(C(=O)OCCOCCOCC[P+](c3ccccc3)(c3ccccc3)c3ccccc3)CC[C@]3(C)[C@H](CC[C@@H]4[C@@]5(C)CC[C@H](OC(=O)C(Cl)Cl)C(C)(C)[C@@H]5CC[C@]43C)[C@@H]12`, the growth was -53.7% (active). For `Cc1c(C(=O)NCCN2CCOCC2)cn2ncnc(Oc3ccc(NC(=O)Nc4ccc(Cl)c(C(F)(F)F)c4)cc3)c12`, the growth was -10.4% (active). `COc1ccc2c(c1)c(CC(=O)O)c(C)n2C(=O)c1ccc(Cl)cc1` was tested, and the growth was 96.4%.
